Screening results: PubChem, The Scripps Research Institute Molecular Screening Center
Compounds with a hit are over-represented: about 0.9% of the library has one in this group of screens.
PPARg SRC1 recr: PPARgamma-driven SRC-1 recruitment agonism. 200,000 compounds, 0.41% hits. PPARgamma-SRC-1 coactivator recruitment biochemical assay. activation, % at 8 µM; in the data active = activation above about 19%
Target sequence (P37231 whole entry, looked up): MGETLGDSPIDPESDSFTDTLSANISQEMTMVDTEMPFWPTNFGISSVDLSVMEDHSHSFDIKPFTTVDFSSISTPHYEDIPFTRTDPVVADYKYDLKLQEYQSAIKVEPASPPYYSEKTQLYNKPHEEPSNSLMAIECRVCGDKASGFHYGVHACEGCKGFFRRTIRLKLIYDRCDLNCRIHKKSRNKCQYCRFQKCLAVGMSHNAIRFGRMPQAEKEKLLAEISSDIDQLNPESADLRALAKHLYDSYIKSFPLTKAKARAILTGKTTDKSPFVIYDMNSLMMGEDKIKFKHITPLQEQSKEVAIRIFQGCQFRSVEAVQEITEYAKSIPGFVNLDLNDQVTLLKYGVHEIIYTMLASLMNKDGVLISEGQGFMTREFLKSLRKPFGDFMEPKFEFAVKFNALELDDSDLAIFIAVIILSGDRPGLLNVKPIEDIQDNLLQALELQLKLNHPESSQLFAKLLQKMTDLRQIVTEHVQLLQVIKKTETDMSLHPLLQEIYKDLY
SRC1 TRFRET art: counter-screen for PPARgamma SRC-1 recruitment agonists: TR-FRET artefact; AID 1051; 99,000 compounds, 0.34% hits; TR-FRET ratio at 8 µM; TR-FRET detection artefact counter-screen, emission ratio; hits give high values; in the data active = TR-FRET ratio above about 2300
SRC3 TRFRET art: flags TR-FRET format artefacts in PPARgamma SRC-3 recruitment agonist screen | 99,000 compounds, 0.39% hits | TR-FRET artefact counter-screen, PPARgamma/SRC-3 format; hits give high values | AID 1048 | TR-FRET ratio at 8 µM
PPARg SRC3 recr: promotes SRC-3 coactivator recruitment by human PPARgamma. P37231. biochemical PPARgamma/SRC-3 coactivator recruitment assay. activation, % at 8 µM. 200,000 compounds, 0.26% hits; in the data active = activation above about 23%
PPARg SRC2 recr: PPARgamma-driven SRC-2 recruitment agonism | P37231 | PPARgamma LBD-SRC-2 recruitment, biochemical | activation, % at 8 µM | 200,000 compounds, 0.34% hits | AID 1032; in the data active = activation above about 22%
TR-FRET SRC-2 ct: counter-screen for PPARgamma SRC-2 recruitment agonists: TR-FRET artefact | hits give high values | TR-FRET ratio at 8 µM | 200,000 compounds, 0.4% hits
Hits are given with their value. Cut-off read from the data, not from the text of the source, unless noted: active = TR-FRET ratio above about 2000; inactive = the rest.

CCC1CCC(C(=O)NNC(=O)c2cc(-c3ccco3)[nH]n2)CC1 (configuration not stated) was read as PPARg SRC1 recr inactive, SRC1 TRFRET art inactive, SRC3 TRFRET art inactive, PPARg SRC3 recr inactive, PPARg SRC2 recr inactive and TR-FRET SRC-2 ct inactive.
Cc1cc(C)c(S(=O)(=O)NCc2ccc3c(c2)cc(C)n3C)c(C)c1 was read as PPARg SRC1 recr inactive, PPARg SRC3 recr inactive, PPARg SRC2 recr inactive and TR-FRET SRC-2 ct 2083.
CCOC(=O)c1ccccc1NC(=O)c1cn(-c2ccc(C)c(C)c2)c(=O)c2ccccc12 was read as PPARg SRC1 recr inactive, SRC1 TRFRET art inactive, SRC3 TRFRET art inactive, PPARg SRC3 recr inactive, PPARg SRC2 recr 130 and TR-FRET SRC-2 ct 3144.
O=C(CSc1nnc(Cc2csc(Nc3cccc(Cl)c3)n2)o1)N1CCc2ccccc21 was read as PPARg SRC1 recr inactive, PPARg SRC3 recr inactive, PPARg SRC2 recr inactive and TR-FRET SRC-2 ct 2013.
Screening O=C(CCCCCn1c(=S)[nH]c2ccc(N3CCOCC3)cc2c1=O)NCc1ccc(Cl)cc1 returned PPARg SRC1 recr inactive, SRC1 TRFRET art inactive, SRC3 TRFRET art 2786, PPARg SRC3 recr inactive, PPARg SRC2 recr inactive and TR-FRET SRC-2 ct inactive.
For Cc1ccc(S(=O)(=O)Nc2ncc(C(F)(F)F)cc2Cl)cc1 the results were PPARg SRC1 recr inactive, SRC1 TRFRET art inactive, SRC3 TRFRET art inactive, PPARg SRC3 recr inactive, PPARg SRC2 recr inactive and TR-FRET SRC-2 ct inactive.
Screening CC(=O)Nc1ccc(Br)c2ccccc12 returned PPARg SRC1 recr inactive, SRC1 TRFRET art 2333, SRC3 TRFRET art 2311, PPARg SRC3 recr inactive, PPARg SRC2 recr inactive and TR-FRET SRC-2 ct 2043.
For COc1cc([N+](=O)[O-])cc2sc(NC(=O)C3CC3)nc12 the results were PPARg SRC1 recr inactive, SRC1 TRFRET art inactive, SRC3 TRFRET art inactive, PPARg SRC3 recr inactive, PPARg SRC2 recr inactive and TR-FRET SRC-2 ct inactive.
COC(=O)N1[C@H](C)C=C[C@]1(Cc1ccccc1)C(=O)O was read as PPARg SRC1 recr inactive, SRC1 TRFRET art inactive, SRC3 TRFRET art inactive, PPARg SRC3 recr inactive, PPARg SRC2 recr inactive and TR-FRET SRC-2 ct inactive.
NC1=CC(=O)c2cccc3cccc1c23 was read as PPARg SRC1 recr inactive, PPARg SRC3 recr 26.2, PPARg SRC2 recr inactive and TR-FRET SRC-2 ct inactive.
`COc1ccc(C(=O)Nc2nc3c(s2)CCCC3)cc1S(=O)(=O)N1CCCc2ccccc21` gave PPARg SRC1 recr inactive, SRC1 TRFRET art inactive, SRC3 TRFRET art 2089, PPARg SRC3 recr inactive, PPARg SRC2 recr inactive and TR-FRET SRC-2 ct inactive.
For C(=N\C(/N=C/c1ccco1)c1ccco1)/c1ccco1 the results were PPARg SRC1 recr inactive, SRC1 TRFRET art inactive, SRC3 TRFRET art inactive, PPARg SRC3 recr inactive, PPARg SRC2 recr inactive and TR-FRET SRC-2 ct inactive.
For CCc1cc2cc(C(=O)Nc3ccc(C)cc3)sc2s1 the results were PPARg SRC1 recr inactive, PPARg SRC3 recr inactive, PPARg SRC2 recr 24 and TR-FRET SRC-2 ct inactive.
O=C(O)C1CCC(Cn2c(SCc3cc(=O)n4cc(Br)ccc4n3)nc3ccsc3c2=O)CC1 (configuration not stated) was read as PPARg SRC1 recr inactive, SRC1 TRFRET art inactive, SRC3 TRFRET art 2459, PPARg SRC3 recr inactive, PPARg SRC2 recr inactive and TR-FRET SRC-2 ct inactive.
Cc1ccc(N2C(=O)N(Cc3ccccc3C)c3ccccc3S2(=O)=O)cc1 was read as PPARg SRC1 recr inactive, SRC1 TRFRET art inactive, SRC3 TRFRET art inactive, PPARg SRC3 recr inactive, PPARg SRC2 recr inactive and TR-FRET SRC-2 ct inactive.
Screening O=C(N/C(=C\c1ccc([N+](=O)[O-])cc1)C(=O)N1CCCCC1)c1ccccc1Br returned PPARg SRC1 recr inactive, SRC1 TRFRET art inactive, SRC3 TRFRET art inactive, PPARg SRC3 recr inactive, PPARg SRC2 recr inactive and TR-FRET SRC-2 ct inactive.
Screening CN(C)CCCN(C(=O)c1ccc(N2C(=O)CCC2=O)cc1)c1nc2c(F)cccc2s1 returned PPARg SRC1 recr 21.8, SRC1 TRFRET art inactive, SRC3 TRFRET art inactive, PPARg SRC3 recr inactive, PPARg SRC2 recr inactive and TR-FRET SRC-2 ct inactive.
COc1ccc(C2Nc3ccccc3C(=O)N2c2ccccc2)cc1CSc1ccccn1 (configuration not stated) was read as PPARg SRC1 recr inactive, SRC1 TRFRET art inactive, SRC3 TRFRET art 2243, PPARg SRC3 recr inactive, PPARg SRC2 recr inactive and TR-FRET SRC-2 ct inactive.
Screening Cc1ccc(N=c2ssnc2Cl)cc1 returned PPARg SRC1 recr inactive, PPARg SRC3 recr inactive, PPARg SRC2 recr inactive and TR-FRET SRC-2 ct inactive.
Screening COc1ccc(-c2nc(-c3ccc(NC(=O)c4ccc(Br)o4)cc3)no2)cc1OC returned PPARg SRC1 recr inactive, PPARg SRC3 recr 30, PPARg SRC2 recr inactive and TR-FRET SRC-2 ct inactive.
`CCOC(=O)c1sc2nc(C(C)C)c3c(c2c1N)CCC3` gave PPARg SRC1 recr inactive, SRC1 TRFRET art inactive, SRC3 TRFRET art inactive, PPARg SRC3 recr inactive, PPARg SRC2 recr inactive and TR-FRET SRC-2 ct inactive.
`Cc1cc(NC(=O)CSc2nc3cc(Cl)ccc3s2)no1` gave PPARg SRC1 recr inactive, PPARg SRC3 recr inactive, PPARg SRC2 recr inactive and TR-FRET SRC-2 ct inactive.
O=C(Nc1nc2c(cc3c4c(cccc42)CC3)s1)c1ccccc1Cl was read as PPARg SRC1 recr inactive, SRC1 TRFRET art inactive, SRC3 TRFRET art 2115, PPARg SRC3 recr inactive, PPARg SRC2 recr inactive and TR-FRET SRC-2 ct 1981.
`O=C(COC(=O)c1cc(Br)ccc1O)Nc1cc(S(=O)(=O)N2CCCC2)ccc1Cl` gave PPARg SRC1 recr inactive, SRC1 TRFRET art inactive, SRC3 TRFRET art 2102, PPARg SRC3 recr inactive, PPARg SRC2 recr inactive and TR-FRET SRC-2 ct inactive.
`COc1ccc(C(=O)Nc2scc(-c3ccc(Cl)cc3Cl)c2C(N)=O)cc1` gave PPARg SRC1 recr inactive, PPARg SRC3 recr inactive, PPARg SRC2 recr inactive and TR-FRET SRC-2 ct 1986.
Clc1ccccc1C(c1ccccc1)(c1ccccc1)n1ccnc1 was read as PPARg SRC1 recr inactive, SRC1 TRFRET art inactive, SRC3 TRFRET art inactive, PPARg SRC3 recr inactive, PPARg SRC2 recr inactive and TR-FRET SRC-2 ct inactive.
Screening Cc1ccc(S(=O)(=O)Oc2ccc(/C=N/NC(=O)c3cccnc3)cc2)cc1 returned PPARg SRC1 recr inactive, SRC1 TRFRET art inactive, SRC3 TRFRET art inactive, PPARg SRC3 recr inactive, PPARg SRC2 recr inactive and TR-FRET SRC-2 ct inactive.
Screening Cc1ccc(-c2csc(NC(=O)c3cccc(S(=O)(=O)N4CCN(C)CC4)c3)n2)cc1 returned PPARg SRC1 recr inactive, SRC1 TRFRET art inactive, SRC3 TRFRET art inactive, PPARg SRC3 recr inactive, PPARg SRC2 recr inactive and TR-FRET SRC-2 ct inactive.
Screening CCOc1ccc(-n2nc3c(=O)[nH]nc(C)c3c2C)cc1 returned PPARg SRC1 recr inactive, SRC1 TRFRET art inactive, SRC3 TRFRET art inactive, PPARg SRC3 recr inactive, PPARg SRC2 recr inactive and TR-FRET SRC-2 ct inactive.
Screening Cc1c(Cl)cccc1NC(=O)CCCn1nc([N+](=O)[O-])cc1C returned PPARg SRC1 recr inactive, SRC1 TRFRET art inactive, SRC3 TRFRET art inactive, PPARg SRC3 recr inactive, PPARg SRC2 recr inactive and TR-FRET SRC-2 ct 2111.
`c1ccc(OCCN2CCN(Cc3nc(-c4ccc5c(c4)OCO5)no3)CC2)cc1` gave PPARg SRC1 recr inactive, SRC1 TRFRET art inactive, SRC3 TRFRET art inactive, PPARg SRC3 recr inactive, PPARg SRC2 recr inactive and TR-FRET SRC-2 ct inactive.
For Cc1ccc(N=Nc2c(N)n(-c3ccccc3)[nH]c2=O)cc1 the results were PPARg SRC1 recr inactive, PPARg SRC3 recr 26, PPARg SRC2 recr inactive and TR-FRET SRC-2 ct inactive.
C#CCNC(=O)C1=C[C@H](c2ccccc2)[C@@H](CCCO)[C@H](OCC)O1 was read as PPARg SRC1 recr inactive, SRC1 TRFRET art inactive, SRC3 TRFRET art inactive, PPARg SRC3 recr inactive, PPARg SRC2 recr inactive and TR-FRET SRC-2 ct inactive.
